# In all, about 5,500 compounds went through this assay and about 2,000 (36%) were called active. Inconclusive results (about 18%) are left out. This is one part of the list. Values without a mark were called inactive. Cut-off read from the data, not from the text of the source: active = normalized growth mostly below about 0.91 (no sharp cut-off); inconclusive = no clear call, values can overlap the other calls; inactive = mostly above about 0.92.
# Assay: chemical genetic growth profiling, strain panel (AID 1159580);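 note: tested at 20 µM; growth read once vehicle control cultures reached saturation at 30 °C; 1 = growth at the plate median or of vehicle wells; lower values mean less growth of the strain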
# Conditions: growth OD
structure (smiles),measurement,setting,value
COc1ccc2cc3[n+](cc2c1OC)CCc1cc2c(cc1-3)OCO2,normalized growth,"S. cerevisiae deletion strains, locus YJR075W, strain HOC1, stronger effect = lower value",0.394 (active)
same,normalized growth,"S. cerevisiae deletion strains, locus YKL009W, strain mrt4, stronger effect = lower value",0.922
same,normalized growth,"S. cerevisiae deletion strains, locus YKL068W, stronger effect = lower value",1
same,normalized growth,"S. cerevisiae deletion strains, locus YKL085W, strain MDH1 (second series), stronger effect = lower value",0.996
same,normalized growth,"S. cerevisiae deletion strains, locus YKL085W, strain MDH1, stronger effect = lower value",0.996
same,normalized growth,"S. cerevisiae deletion strains, locus YKL160W, strain elf1, stronger effect = lower value",0.985
same,normalized growth,"S. cerevisiae deletion strains, locus YKL190W, strain CNB1, stronger effect = lower value",0.293 (active)
same,normalized growth,"S. cerevisiae deletion strains, locus YKR001C, strain vps1, stronger effect = lower value",0.338 (active)
same,normalized growth,"S. cerevisiae deletion strains, locus YKR026C, strain gcn3, stronger effect = lower value",0.994
same,normalized growth,"S. cerevisiae deletion strains, locus YKR091W, strain srl3, stronger effect = lower value",0.985
same,normalized growth,"S. cerevisiae deletion strains, locus YLL001W, strain dnm1, stronger effect = lower value",0.99
same,normalized growth,"S. cerevisiae deletion strains, locus YLL026W, stronger effect = lower value",1.02
same,normalized growth,"S. cerevisiae deletion strains, locus YLL041C, strain sdh2, stronger effect = lower value",0.989
same,normalized growth,"S. cerevisiae deletion strains, locus YLR027C, strain aat2, stronger effect = lower value",0.972
same,normalized growth,"S. cerevisiae deletion strains, locus YLR039C, strain RIC1, stronger effect = lower value",0.904
same,normalized growth,"S. cerevisiae deletion strains, locus YLR058C, strain SHM2, stronger effect = lower value",0.409 (active)
same,normalized growth,"S. cerevisiae deletion strains, locus YLR102C, strain apc9, stronger effect = lower value",0.702 (active)
same,normalized growth,"S. cerevisiae deletion strains, locus YLR113W, strain HOG1, stronger effect = lower value",0.83 (active)
same,normalized growth,"S. cerevisiae deletion strains, locus YLR221C, strain rsa3, stronger effect = lower value",1
same,normalized growth,"S. cerevisiae deletion strains, locus YLR258W, strain gsy2, stronger effect = lower value",0.99
same,normalized growth,"S. cerevisiae deletion strains, locus YLR262C, strain YPT6 (second series), stronger effect = lower value",1.04
same,normalized growth,"S. cerevisiae deletion strains, locus YLR262C, strain YPT6, stronger effect = lower value",0.82
same,normalized growth,"S. cerevisiae deletion strains, locus YLR268W, strain sec22, stronger effect = lower value",0.409 (active)
same,normalized growth,"S. cerevisiae deletion strains, locus YLR320W, strain mms22, stronger effect = lower value",0.993
same,normalized growth,"S. cerevisiae deletion strains, locus YLR330W, strain CHS5, stronger effect = lower value",0.711 (active)
same,normalized growth,"S. cerevisiae deletion strains, locus YLR342W, strain FKS1 (second series), stronger effect = lower value",0.373 (active)
same,normalized growth,"S. cerevisiae deletion strains, locus YLR342W, strain FKS1, stronger effect = lower value",0.979
same,normalized growth,"S. cerevisiae deletion strains, locus YLR357W, strain rsc2, stronger effect = lower value",0.948
same,normalized growth,"S. cerevisiae deletion strains, locus YLR370C, strain arc18, stronger effect = lower value",0.99
same,normalized growth,"S. cerevisiae deletion strains, locus YLR371W, strain rom2, stronger effect = lower value",0.8 (active)
same,normalized growth,"S. cerevisiae deletion strains, locus YLR384C, strain iki3, stronger effect = lower value",0.975
same,normalized growth,"S. cerevisiae deletion strains, locus YLR418C, strain cdc73, stronger effect = lower value",0.478 (active)
same,normalized growth,"S. cerevisiae deletion strains, locus YML016C, strain PPZ1, stronger effect = lower value",0.413 (active)
same,normalized growth,"S. cerevisiae deletion strains, locus YML032C, strain rad52, stronger effect = lower value",0.459 (active)
same,normalized growth,"S. cerevisiae deletion strains, locus YML120C, strain ndi1, stronger effect = lower value",0.996
same,normalized growth,"S. cerevisiae deletion strains, locus YML124C, strain tub3, stronger effect = lower value",0.652 (active)
same,normalized growth,"S. cerevisiae deletion strains, locus YMR058W, strain fet3, stronger effect = lower value",0.985
same,normalized growth,"S. cerevisiae deletion strains, locus YMR078C, strain ctf18, stronger effect = lower value",0.912
same,normalized growth,"S. cerevisiae deletion strains, locus YMR125W, strain sto1, stronger effect = lower value",0.981
same,normalized growth,"S. cerevisiae deletion strains, locus YMR129W, stronger effect = lower value",0.991
same,normalized growth,"S. cerevisiae deletion strains, locus YMR205C, strain PFK2, stronger effect = lower value",0.967
same,normalized growth,"S. cerevisiae deletion strains, locus YMR223W, strain ubp8, stronger effect = lower value",0.393 (active)
same,normalized growth,"S. cerevisiae deletion strains, locus YMR231W, strain pep5, stronger effect = lower value",0.995
same,normalized growth,"S. cerevisiae deletion strains, locus YMR263W, strain SAP30, stronger effect = lower value",0.55 (active)
same,normalized growth,"S. cerevisiae deletion strains, locus YMR307W, strain GAS1, stronger effect = lower value",0.986
same,normalized growth,"S. cerevisiae deletion strains, locus YNL067W, strain RPL9B, stronger effect = lower value",0.319 (active)
same,normalized growth,"S. cerevisiae deletion strains, locus YNL071W, strain lat1, stronger effect = lower value",0.991
same,normalized growth,"S. cerevisiae deletion strains, locus YNL128W, strain TEP1, stronger effect = lower value",0.518 (active)
same,normalized growth,"S. cerevisiae deletion strains, locus YNL153C, strain GIM3, stronger effect = lower value",0.701 (active)
same,normalized growth,"S. cerevisiae deletion strains, locus YNL183C, strain NPR1, stronger effect = lower value",0.855
same,normalized growth,"S. cerevisiae deletion strains, locus YNL209W, strain ssb2, stronger effect = lower value",0.98
same,normalized growth,"S. cerevisiae deletion strains, locus YNL233W, strain BNI4, stronger effect = lower value",0.593 (active)
same,normalized growth,"S. cerevisiae deletion strains, locus YNL248C, strain rpa49, stronger effect = lower value",0.975
same,normalized growth,"S. cerevisiae deletion strains, locus YNL250W, strain rad50, stronger effect = lower value",0.995
same,normalized growth,"S. cerevisiae deletion strains, locus YNL271C, strain bni1, stronger effect = lower value",0.963
same,normalized growth,"S. cerevisiae deletion strains, locus YNL298W, strain CLA4, stronger effect = lower value",0.971
same,normalized growth,"S. cerevisiae deletion strains, locus YNL307C, strain MCK1, stronger effect = lower value",0.561 (active)
same,normalized growth,"S. cerevisiae deletion strains, locus YNL322C, strain KRE1 (second series), stronger effect = lower value",0.987
same,normalized growth,"S. cerevisiae deletion strains, locus YNL322C, strain KRE1, stronger effect = lower value",0.496 (active)
same,normalized growth,"S. cerevisiae deletion strains, locus YNR049C, strain mso1, stronger effect = lower value",0.998
same,normalized growth,"S. cerevisiae deletion strains, locus YNR052C, strain pop2, stronger effect = lower value",0.671 (active)
same,normalized growth,"S. cerevisiae deletion strains, locus YOL006C, strain TOP1, stronger effect = lower value",0.405 (active)
same,normalized growth,"S. cerevisiae deletion strains, locus YOL012C, strain htz1",2.03 [resistant] (active)
same,normalized growth,"S. cerevisiae deletion strains, locus YOL147C, strain pex11, stronger effect = lower value",0.603 (active)
same,normalized growth,"S. cerevisiae deletion strains, locus YOR001W, strain rrp6, stronger effect = lower value",0.973
same,normalized growth,"S. cerevisiae deletion strains, locus YOR061W, strain CKA2, stronger effect = lower value",0.378 (active)
same,normalized growth,"S. cerevisiae deletion strains, locus YOR069W, strain VPS5, stronger effect = lower value",0.731 (active)
same,normalized growth,"S. cerevisiae deletion strains, locus YOR070C, strain gyp1, stronger effect = lower value",0.984
same,normalized growth,"S. cerevisiae deletion strains, locus YOR080W, strain dia2, stronger effect = lower value",0.992
same,normalized growth,"S. cerevisiae deletion strains, locus YOR083W, strain WHI5, stronger effect = lower value",0.994
same,normalized growth,"S. cerevisiae deletion strains, locus YOR106W, strain vam3, stronger effect = lower value",1.02
same,normalized growth,"S. cerevisiae deletion strains, locus YOR136W, strain idh2, stronger effect = lower value",0.748 (active)
same,normalized growth,"S. cerevisiae deletion strains, locus YOR144C, strain elg1, stronger effect = lower value",0.586 (active)
same,normalized growth,"S. cerevisiae deletion strains, locus YOR184W, strain ser1, stronger effect = lower value",0.333 (active)
same,normalized growth,"S. cerevisiae deletion strains, locus YOR231W, strain MKK1, stronger effect = lower value",0.822 (active)
same,normalized growth,"S. cerevisiae deletion strains, locus YOR265W, strain rbl2, stronger effect = lower value",0.984
same,normalized growth,"S. cerevisiae deletion strains, locus YOR270C, strain vph1, stronger effect = lower value",0.976
same,normalized growth,"S. cerevisiae deletion strains, locus YOR290C, strain snf2, stronger effect = lower value",0.96
same,normalized growth,"S. cerevisiae deletion strains, locus YOR316C, strain cot1, stronger effect = lower value",0.663 (active)
same,normalized growth,"S. cerevisiae deletion strains, locus YPL051W, strain arl3, stronger effect = lower value",0.994
same,normalized growth,"S. cerevisiae deletion strains, locus YPL055C, strain LGE1, stronger effect = lower value",0.525 (active)
same,normalized growth,"S. cerevisiae deletion strains, locus YPL078C, strain atp4, stronger effect = lower value",0.991
same,normalized growth,"S. cerevisiae deletion strains, locus YPL106C, strain sse1, stronger effect = lower value",0.964
same,normalized growth,"S. cerevisiae deletion strains, locus YPL240C, strain hsp82, stronger effect = lower value",1.01
same,normalized growth,"S. cerevisiae deletion strains, locus YPL241C, strain CIN2, stronger effect = lower value",0.558 (active)
same,normalized growth,"S. cerevisiae deletion strains, locus YPL256C, strain CLN2, stronger effect = lower value",0.786 (active)
same,normalized growth,"S. cerevisiae deletion strains, locus YPR119W, strain clb2, stronger effect = lower value",0.804 (active)
same,normalized growth,"S. cerevisiae deletion strains, locus YPR141C, strain kar3, stronger effect = lower value",1.01
same,normalized growth,"S. cerevisiae deletion strains, locus YPR163C, strain tif3, stronger effect = lower value",0.984
same,normalized growth,"S. cerevisiae deletion strains, locus YPR167C, strain met16, stronger effect = lower value",0.622 (active)
same,normalized growth,"S. cerevisiae deletion strains, strain wtn01, stronger effect = lower value",0.305 (active)
same,normalized growth,"S. cerevisiae strains, strain wild type, stronger effect = lower value",0.408 (active)

# From PubChem BioAssay AID1159580 (chemical genetic matrix, 2015)
